Screens deposited in PubChem BioAssay by National Center for Advancing Translational Sciences (NCATS).
IMPase Li inh – qHTS Assay for Identifying the Cell-Membrane Permeable IMPase Inhibitors: Potentiation with Lithium. Potency, µM (highest dose often 59.4 µM), for inactives: top-dose activity, negative = IMPase inhibition, hits mostly inhibitors. AID 1457, 2008. actives 0.35% (n = 210,000). CHO-M1 cells, IP1 TR-FRET (IP-One), carbachol + lithium;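 also: IP1 builds up when IMPase is blocked and the TR-FRET signal falls; plate controls were basal vehicle for no effect and high inhibitor control for full effect; nearly all actives have a fitted effect of over 50% in size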
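Lithium-sensitised IP1 accumulation assay; M1-expressing CHO cells treated 30 min at 37C with compound. Competitive antibody detection by time-resolved FRET followed a 10 min room-temperature lysis step.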
ERK EGF inh – qHTS Assay for Inhibitors of the ERK Signaling Pathway using a Homogeneous Screening Assay; Stimulation with EGF | Potency, µM (series often up to 11.5 µM), for the others: at the top dose activity change, negative = inhibition, actives largely listed as inhibitors | actives 0.41% (n = 130,000) | HEK293-V1b, EGF-stimulated phospho-ERK AlphaScreen;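 also: plate controls were stimulated vehicle wells for no effect and unstimulated vehicle basal for full effect; nearly all actives have a fitted effect of over 55% in size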
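Homogeneous cell-based phospho-ERK assay: HEK293/V1b cells in 1% FBS, compound 30 min then EGF 5 min, AlphaScreen luminescence. Activity normalized between DMSO and 25 nM EGF controls; AC50 from Hill modelling.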
NPSR antagonist – qHTS Assay for Antagonists of the Neuropeptide S Receptor: cAMP Signal Transduction. CHO-NPSR cells, cAMP TR-FRET, antagonist mode. Potency, µM (highest dose often 38.3 µM), without a hit: at the highest dose activity change, negative = inhibition, hits mostly inhibitors. actives 1% (n = 220,000). AID 1461, 2008; also: nearly all actives have a fitted effect of over 50% in size
Target sequence (Q6W5P4 whole entry, looked up): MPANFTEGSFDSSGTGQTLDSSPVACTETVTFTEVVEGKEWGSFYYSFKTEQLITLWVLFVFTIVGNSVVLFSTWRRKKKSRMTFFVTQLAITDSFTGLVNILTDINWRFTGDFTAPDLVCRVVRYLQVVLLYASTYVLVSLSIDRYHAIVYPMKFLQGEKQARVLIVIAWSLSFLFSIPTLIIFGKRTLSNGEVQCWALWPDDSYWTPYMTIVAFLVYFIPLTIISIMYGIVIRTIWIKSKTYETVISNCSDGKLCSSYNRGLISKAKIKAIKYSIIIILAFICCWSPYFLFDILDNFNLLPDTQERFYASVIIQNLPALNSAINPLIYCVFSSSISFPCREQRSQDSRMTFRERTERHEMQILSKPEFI
Luc counter – Counterscreen for Luciferase (Kinase-Glo TM) Inhibition. Potency, µM (doses to about 38.3 µM), without a hit: at the highest dose activity change, negative = inhibition, most hits filed as inhibitors. AID 1379, 2008. Luciferin 4-monooxygenase (Photuris pensylvanica), Q27757. actives 0.28% (n = 200,000). Kinase-Glo luciferase, ATP luminescence, 8 min; also: nearly all actives have a fitted effect of over 60% in size
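Luminescence was the read-out, taken after 8-minute incubation at ambient temperature. Luciferase turned over luciferin with 10 uM ATP in imidazole pH 7.2 buffer containing KCl, MgCl2, Tween 20 and BSA.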
The depositor's hits bear a star; [ ] = another dose, or the depositor's remark. Compounds with a hit are over-represented: about 1.1% of the library has one in this group of screens. Calls follow the shape of the dose curve; as a rule, active = well fitted curve in the direction sought with a large enough effect; inconclusive = small, poorly fitted or top-dose-only effect, or another doubt; inactive = no such curve, though single readings can be large; an effect the other way counts as inactive or inconclusive. Unless noted, % is scaled to controls: 0 for no effect and ±100 for the full control effect; potency is read from the fitted curve at half-maximal effect.

O=C1c2ccccc2-c2nnc(-c3ccccc3)cc21 was read as IMPase Li inh -5%[38.3 µM], NPSR antagonist -7%[46.1 µM] and Luc counter 7.9µM*.
`C=CCc1cccc(CNc2nc3ccccc3n2CCC)c1O` gave IMPase Li inh 9%[38.3 µM], NPSR antagonist 10µM* and Luc counter -3%.
`O=C1/C(=C\c2ccc(-c3ccccc3[N+](=O)[O-])o2)C(c2ccccc2)=NN1c1ccccc1` gave IMPase Li inh 3%, ERK EGF inh 28µM*, NPSR antagonist -16% and Luc counter -9%.
CSc1ccccc1-c1nnc(-c2ccc(Cl)cc2Cl)o1 was read as IMPase Li inh inconclusive, NPSR antagonist -28%[46.1 µM] and Luc counter -13%.
Screening COc1ccc(CCNC(=O)c2c([S-])n(-c3ccc(C)cc3)c3cccc[n+]23)cc1 returned ERK EGF inh -7%[57.5 µM] and NPSR antagonist -42%.
`CCN(CC)C(=O)c1ccc(Nc2nnc(C)c3ccccc23)cc1` gave IMPase Li inh -14%, ERK EGF inh -9%, NPSR antagonist -10%[46.1 µM] and Luc counter 11µM*.
Screening Cn1nc(-c2ccc(Cl)cc2)c2cc(C(=O)NCCCN3CCCC3)sc21 returned IMPase Li inh 8%[38.3 µM], NPSR antagonist 10µM* and Luc counter -2%.
For C/C(=N\NC(=O)c1ccccc1NC(=O)c1ccc(Cl)cc1)c1ccncc1 the results were IMPase Li inh -6%, ERK EGF inh -3%, NPSR antagonist -30% and Luc counter 1.3µM*.
O=C(NC1CCN(Cc2ccccc2)C1)c1ccc(Cc2nc3ccccc3[nH]2)cc1 (centres undefined) was read as Luc counter -1%.
Nc1ncnc2c1ncn2[C@@H]1O[C@H](COP(=O)(O)OP(=O)(O)O)[C@@H](O)[C@H]1O was read as IMPase Li inh inconclusive, ERK EGF inh 7% and Luc counter 5µM*.
Cc1csc2c(N3CCN(C(=O)c4ccc(C(C)(C)C)cc4)CC3)ncnc12 was read as ERK EGF inh 28µM* and NPSR antagonist 22%.
Screening CCc1ccc(NS(=O)(=O)c2ccc(Cl)cc2OC)cc1 returned Luc counter -4%.
For Cc1ccc(-n2c(Cl)c(Cl)nc(Cl)c2=O)cc1 the results were IMPase Li inh 17%, ERK EGF inh inconclusive, NPSR antagonist 10µM* and Luc counter -2%.
For COc1ccc(N2C(=O)CC(Sc3nnc(-c4ccccc4)o3)C2=O)cc1 (centres undefined) the results were IMPase Li inh 8.9µM*, NPSR antagonist inconclusive and Luc counter 15%.
COc1cccc(CNc2ccc(F)c(Cl)c2)c1O was read as IMPase Li inh 22%[38.3 µM], NPSR antagonist 10µM* and Luc counter -2%.
For CCN1/C(=C2\OC(=S)N(C)C2=O)C=Cc2ccccc21 the results were IMPase Li inh -7%, ERK EGF inh -2%, NPSR antagonist -20% and Luc counter -1%.
C[C@H](CN(C)C)C(O)(c1ccccc1)c1ccccc1 was read as IMPase Li inh 3% and Luc counter -8%[7.66 µM].
COc1ccc(OC)c(C2C(C(=O)c3sc(C)nc3C)=C(O)C(=O)N2CCN2CCOCC2)c1 (centres undefined) was read as NPSR antagonist 6%[46.1 µM].
Screening CC1Oc2ccccc2C=C1/C=C1/SC(N2CCOCC2)=NC1=O (centres undefined) returned IMPase Li inh 9%[38.3 µM], NPSR antagonist -19%[46.1 µM] and Luc counter 0%.
Screening COc1ccc2nc3c(cc2c1)Cc1ccccc1-3 returned IMPase Li inh 12%, ERK EGF inh 13% and Luc counter 13µM*.
CCC(=O)N=c1sc2c(C)cc(C)cc2n1CC(=O)OC was read as IMPase Li inh 13µM*, NPSR antagonist inconclusive and Luc counter -5%.
Screening Cc1cc(C)nc(NC(=NCCc2c[nH]c3ccccc23)NC(=O)Nc2ccc(Cl)cc2)n1 returned IMPase Li inh 6%, ERK EGF inh -3%, NPSR antagonist 13µM* and Luc counter 4%.
Screening Cn1c(/N=C/c2ccc3c(c2)OCO3)nc2ccccc21 returned IMPase Li inh -11%[38.3 µM], NPSR antagonist -6%[46.1 µM] and Luc counter 11µM*.
`Cc1nc(SCC(=O)Nc2ccccc2C(F)(F)F)c(C#N)c(C)c1CC(=O)c1ccc(Br)cc1` gave IMPase Li inh 10µM*, NPSR antagonist 10µM* and Luc counter -1%.
Screening Cn1cc(CNC(=O)c2cc(-c3ccccc3)nc3ccc(Br)cc23)cn1 returned IMPase Li inh 11µM*, ERK EGF inh -1%, NPSR antagonist -52% and Luc counter 0%.
Cc1cccc(CN2C(=O)N/C(=C/c3cc(C)n(-c4cc(C)ccn4)c3C)C2=O)c1 was read as IMPase Li inh 50%[38.3 µM], NPSR antagonist 16µM* and Luc counter -3%.
C=C(C)C(=O)c1cccs1 was read as IMPase Li inh 2%, ERK EGF inh 0% and Luc counter 2%.
`CN(C)c1ccc(/C=N/NC(=O)c2ccnn2C)cc1` gave IMPase Li inh 11%, ERK EGF inh 14%, NPSR antagonist 15% and Luc counter 1.8µM*.
`OC(CNCCC1C=Nc2ccccc21)Cn1c2ccc(Cl)cc2c2cc(Cl)ccc21` (centres undefined) gave IMPase Li inh 14%, ERK EGF inh 22µM*, NPSR antagonist 10µM* and Luc counter -4%.
Screening c1cncc(-c2nc3cc4ccccc4cc3[nH]2)c1 returned IMPase Li inh -28%[38.3 µM], NPSR antagonist -11%[46.1 µM] and Luc counter inconclusive.
Screening COc1ccc2[nH]cc(CCNc3nc(-c4ccoc4)nc4ccccc34)c2c1 returned IMPase Li inh 11%, ERK EGF inh 35% and Luc counter 1%.
Screening Cc1cc(C)n(-c2nc(NC(C)(C)C)nc(NC(C)(C)C)n2)n1 returned IMPase Li inh 1%[38.3 µM], NPSR antagonist -4%[46.1 µM] and Luc counter -2%.
COc1ccccc1CCn1c(=O)cnc2cncnc21 was read as IMPase Li inh 1%.
`CCc1ccc(CCC(=O)O)nc1` gave IMPase Li inh -7% and Luc counter 0%[7.66 µM].
Cc1ccc(/C=C/C(=O)c2ccccc(=O)c2O)c(C)c1 was read as IMPase Li inh 1%, ERK EGF inh -4%, NPSR antagonist -18% and Luc counter 1%.
`Cc1ccccc1-c1ccc2ncnc(NCCN3CCOCC3)c2c1` gave IMPase Li inh 11%.
For O=C(c1csnn1)N1CCC2(CCN(Cc3ccccc3)CC2)CC1 the results were IMPase Li inh 31%, ERK EGF inh -14% and Luc counter 1%.
For Cc1c(C)n(CCC#N)c2ccccc12 the results were IMPase Li inh -1%, ERK EGF inh 1%, NPSR antagonist 18% and Luc counter 3%.
